{"source": "PubChem BioAssay (NCI)", "note": "About 83,000 compounds went through this panel and 20% of them were active in at least one assay; those are over-represented in the sample as a whole.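 Testing used 96-well plates and a 48-hour single-concentration exposure. Example: -40 means 40% of the starting cells died.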 The source made the active and inactive calls. The calls were made as follows: active = growth percent below 10; inactive = the rest.", "data": [{"tested_on": "HL-60(TB) leukemia", "test": "NCI-60 one-dose screen, 48 h (100 = growth as untreated, 0 = no growth, -100 = all killed)", "details": "10 µM unless noted", "values": [{"molecule": "COc1ccc(Cc2nn(CC(=O)N/N=C/c3ccc(Cl)cc3)c(=O)c3c(C)noc23)cc1", "growth": "101% (inactive)"}, {"molecule": "C#CCOc1cccc(-c2nc(N)nc(Nc3ccccc3SSc3ccccc3Nc3nc(N)nc(-c4cccc(OCC#C)c4)n3)n2)c1", "growth": "23.7% (inactive)"}, {"molecule": "COc1cc(/C=C/C(=O)c2ccc(F)cc2)ccc1Oc1nc(NCCO)nc(N2CCOCC2)n1", "growth": "39.8% (inactive)"}, {"molecule": "NC(=O)c1cc(-c2ccc3ncnc(N4CCc5cc(F)c(Cl)cc54)c3c2)cnc1N", "growth": "-4.97% (active)"}, {"molecule": "CC[C@]12C=CCN3CC[C@@]4(c5cc(NC(=O)COc6cc(O)c7c(=O)cc(-c8ccccc8)oc7c6)c(OC)cc5N(C)[C@H]4[C@@](O)(C(=O)OC)[C@@H]1OC(C)=O)[C@@H]32", "growth": "-44.9% (active)"}, {"molecule": "C#C[C@]1(O)CC[C@H]2[C@@H]3CC=C4c5sc(Nc6cc(Cl)ccc6OC)nc5CC[C@]4(C)[C@H]3CC[C@@]21C", "growth": "5.48% (active)"}, {"molecule": "O=C(Nc1nonc1-c1ccccc1)c1ccc(C(F)(F)F)cc1", "growth": "79.1% (inactive)"}, {"molecule": "CC(=O)NC(C)(C)C(=O)N1CCC[C@H]1C(=O)NC(C)(C)C(=O)N[C@@H](C)C(=O)NC(C)(C)C(=O)N[C@@H](C)C(=O)N[C@@H](CCC(N)=O)C(=O)NC(C)(C)C(=O)N[C@H](C(=O)NC(C)(C)C(=O)NCC(=O)N[C@@H](CC(C)C)C(=O)NC(C)(C)C(=O)N1CCC[C@H]1C(=O)N[C@H](C(=O)NC(C)(C)C(=O)NC(C)(C)C(=O)N[C@@H](CCC(N)=O)C(=O)N[C@@H](CCC(N)=O)C(=O)N[C@H](CO)Cc1ccccc1)C(C)C)C(C)C", "growth": "95.6% [4.25 µM] (inactive)"}]}]}
